Compounds with a hit are over-represented: about 19% of the library has one in this group of screens.
HT1080 IDH1KD tx = qHTS for induction of synthetic lethality in tumor cells producing 2HG: qHTS for the HT-1080-IDH1KD cell line. HT-1080 IDH1 knockdown viability, ATP luminescence, 48 h. Potency, µM (doses to about 46.1 µM), inactives show at the top dose activity, negative = toxicity, usual class: cytotoxic. 360,000 compounds, 2% hits. AID 686971, 2013;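 also: potency is read from the fitted curve at half-maximal effect; 0% = DMSO wells and -100% = cell-free medium wells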
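IDH1KD HT-1080 cells, 750/well, RPMI + 5% FBS; compound pinned after 2 h settling; 48 h, 37 °C; CellTiter-Glo luminescence; % activity normalised to DMSO and no-cell wells; curves fitted, classed by r2 and efficacy.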
TDP1 cell CPT = qHTS for Inhibitors of human tyrosyl-DNA phosphodiesterase 1 (TDP1): qHTS in cells in presence of CPT; chicken DT40 Tdp1-/-;hTDP1 cells + 20 nM CPT, ATP luminescence, 48 h; Potency, µM (top dose mostly 46.2 µM), for inactives: top-dose activity change, negative = growth inhibition, hits mostly inhibitors; 420,000 compounds, 12% hits; also: potency is read from the fitted curve at half-maximal effect; nearly all actives have a fitted effect of over 55% in size
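Cell growth measured by CellTiter-Glo luminescence after a minimum 48 h, 37 C compound exposure with 20 nM CPT in Tdp1-knockout DT40 cells stably expressing hTDP1, seeded 400/well; qHTS titration format.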
TDP1 cell noCPT = qHTS for Inhibitors of human tyrosyl-DNA phosphodiesterase 1 (TDP1): qHTS in cells in absence of CPT | DT40 Tdp1-/- hTDP1 cells, no CPT, ATP luminescence, 48 h | Potency, µM (top dose mostly 46.2 µM), for the others: at the highest dose activity change, negative = growth inhibition, most hits filed as inhibitors | AID 686978, 2013 | 420,000 compounds, 15% hits; also: potency is read from the fitted curve at half-maximal effect; nearly all actives have a fitted effect of over 55% in size
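Growth of hTDP1-complemented DT40 Tdp1-knockout cells is measured by ATP luminescence after at least 48 hr compound exposure at 37 °C, with DMSO substituting for the 20 nM CPT used in the parallel screen.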
IL-1B inflam inh = qHTS for Inhibitors of Inflammasome Signaling: IL-1-beta AlphaLISA Primary Screen. THP-1 LPS/ATP IL-1B secretion, AlphaLISA, 16 h; stronger effect = lower value. activity change, % at 57.5 µM. 360,000 compounds, 4.7% hits; in the data active = activity change below about -50%; inconclusive = mostly about -30% to -49%
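Secreted IL-1B measured by AlphaLISA bead assay after 16 h compound exposure of THP-1 cells; compounds (final up to 57.5 uM) added 1 h before LPS (250 ng/mL) and ATP (1.25 mM) stimulation; lower signal means less secretion.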
HT1080-NT tox = qHTS for induction of synthetic lethality in tumor cells producing 2HG: qHTS for the HT-1080-NT fibrosarcoma cell line; Potency, µM (titrated, usually from 46.1 µM), without a hit: top-dose activity, negative = less viability, usual class: cytotoxic; HT-1080-NT fibrosarcoma viability, CellTiter-Glo ATP luminescence, 48 h; 360,000 compounds, 1.6% hits;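 also: NT is the 2HG producing partner of a matched IDH1 knockdown line; potency is read from the fitted curve at half-maximal effect; 0% = DMSO-treated cells and -100% = media-only wells without cells; nearly all actives have a fitted effect of over 55% in size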
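Fibrosarcoma NT cells, 750 per well in 5% FBS RPMI, were exposed to compound for 48 hours. Viability: CellTiter-Glo luminescence.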
Starred values were filed as active, the others as inactive; ? = inconclusive; / = no result shown; ! = not active in a repeat; [ ] = another dose, or the depositor's remark. Unless noted, calls follow the shape of the dose curve; as a rule, active = well fitted curve in the direction sought with a large enough effect; inconclusive = small, poorly fitted or top-dose-only effect, or another doubt; inactive = no such curve, though single readings can be large; an effect the other way counts as inactive or inconclusive. Unless noted, % is scaled to controls: 0 for no effect and ±100 for the full control effect.

SMILES | HT1080 IDH1KD tx | TDP1 cell CPT | TDP1 cell noCPT | IL-1B inflam inh | HT1080-NT tox
O=C(NCc1ccccc1)OC1CC2CC1[C@H]1CCCCN1C2=O (some centres not stated) | 6% | -11% | -25% | 2 | -1%
CC(=O)N1CCN(C(=S)c2ccc(N(C)C)cc2)CC1 | 7%[9.24 µM] | -14% | -1% | -9 | 6%
Clc1ccc(-c2nc3ccc(Br)cn3c2Cc2ccsc2)cc1 | ? | 16µM* | 16µM* | 44 | -17%
CN(C)S(=O)(=O)c1ccc(C(=O)NC(=O)CSc2nncs2)cc1 | 0% | -17% | 13% | -1 | -4%[9.24 µM]
O=c1oc2ccccc2c2c1nnn2CCO | -14% | -2% | 6% | 9 | -7%
COc1cc(CNc2ccc(C(=O)O)cc2)cc(Br)c1OCC(=O)NC(C)(C)C | 12% | 7% | ? | 12 | 9%
COc1cc([N+](=O)[O-])ccc1NC(=O)N1CCN(c2cc(-c3noc(C)n3)ccc2C)CC1 | / | -23% | ? | / | /
OC1c2cc(Br)ccc2N=C2CCCN21 (configuration not stated) | -12% | 12µM* | 18µM* | -97* | ?
CC(=O)OC1CC2C(C)(C)C(=O)CC[C@]2(C)C2CC[C@]3(C)C(=CC(=O)OC3c3ccoc3)[C@]12C (some centres not stated) | / | 5% | -19% | / | /
COC(=O)c1ccccc1NC(=O)Cn1cnc2ccc(S(=O)(=O)N3CCC(C)CC3)cc2c1=O | -13% | 5% | -3% | 9 | 4%
Cc1[nH]c(N=Nc2ccccc2)nc1N=Nc1ccccc1 | ? | 5.8µM* | 5.8µM* | 98 | -17%
COC(=O)C1CSC2c3ccccc3C(=O)N12 (configuration not stated) | -6% | 18µM* | ? | -4 | -6%
Cc1cc(NC(=O)c2cnn3c(C(F)F)cc(C4CC4)nc23)no1 | -1% | ? | 12µM* | -5 | 0%
Cc1nn(-c2ccccc2)c(N)c1C1(O)C(=O)N(C)c2ccccc21 (configuration not stated) | -1% | 23µM* | ? | 10 | -4%
O=C(Nc1ccc(Br)cc1)C1CCCN1S(=O)(=O)c1cccs1 (configuration not stated) | -16% | 21µM* | 13µM* | 6 | -12%
Cc1ccc(C(=O)c2ccccc2C(=O)OCC(=O)Nc2cccc([N+](=O)[O-])c2)cc1 | 0% | 18µM* | ? | -5 | 1%
COc1ccc(-c2nnn(CC(=O)N(Cc3ccccc3Cl)C(C(=O)NCC3CCCO3)c3ccco3)n2)cc1 (configuration not stated) | 9% | ? | 18µM* | 5 | 0%
CC(=O)Nc1cccc(-c2ccnc3c2CC(C(=O)Nc2ccc(C(C)C)cc2)O3)c1 (configuration not stated) | ? | 21µM* | 12µM* | -51* | ?
COc1ccc(CC2(CO)CCN(Cc3ccc4nsnc4c3)CC2)cc1 | -11% | ? | ? | -22 | -3%
O=C1CC(c2cccc([N+](=O)[O-])c2)c2c(ccc3ccccc23)N1 (configuration not stated) | 12µM* | 13µM* | 8.2µM* | -21 | ?
COc1ccc(-c2cc(C(=O)N3CCN(c4ccccc4)CC3)no2)cc1 | ? | 18µM*! | 21µM*! | -53* | -20%
O=C(N/N=C/c1ccc(Br)cc1)c1ccccc1-n1cccc1 | 11µM* | ? | 16µM* | 32 | ?
CC(C)CC1c2[nH]c3ccccc3c2CCN1C(=O)CCC(=O)N(C)C (configuration not stated) | 2% | -2% | ? | 9 | -16%
CC(=O)c1c(C)oc2ccc(NS(=O)(=O)c3cccs3)cc12 | -6% | ? | ? | 0 | -17%
COc1ccc(OC)c(NC(=O)C2CCN(Cc3cnn(-c4ccccc4)c3-n3cccc3)CC2)c1 | ? | 16µM* | ? | -6 | -2%
SMILES | HT1080 IDH1KD tx | TDP1 cell CPT | TDP1 cell noCPT | IL-1B inflam inh | HT1080-NT tox
Cc1cc(Br)ccc1OCCCCNC(C)(C)C | ? | ? | 21µM* | ? | 13µM*
CCN(CC)c1ccc(/C=C2\SC(=O)N(C(C)C)C2=O)o1 | 7.3µM* | 0.92µM* | 2.1µM* | -99* | 16µM*
Cc1c(C#N)c(O)n(C)c(=O)c1N=Nc1ccc(S(N)(=O)=O)cc1 | -1% | ? | 13µM* | -19 | -2%
Cc1cc(C)nc(SCC(=O)OCC(=O)N(C)c2c(N)n(Cc3ccccc3)c(=O)[nH]c2=O)n1 | 12% | 18% | 8% | 3 | 10%
Cc1ccc(-n2nc(C)c3nc(CCC(=O)Nc4ccc(F)cc4)c(=O)n(C)c32)cc1 | / | -2% | -1% | / | /
Cc1cc2occ(CC(=O)Nc3nnc(C4CC4)s3)c2cc1C | -13%[9.24 µM] | -26% | -16% | 19 | 5%
CCOc1ccc(NC(=O)CCS(=O)(=O)c2ccc3nc(C)sc3c2)cc1 | / | 0% | -2% | / | /
CN(C)S(=O)(=O)c1cccc(NC(=O)c2ccc(N3CCOCC3)c([N+](=O)[O-])c2)c1 | -10% | 16µM* | ? | -7 | -16%
Cn1c(NC(=O)c2ccccc2)c(-c2cccs2)c(=O)c2ccccc21 | ? | 15µM* | 16µM* | -26 | 1%[9.24 µM]
CCN1CCN(c2oc(-c3ccccc3C)nc2S(=O)(=O)c2ccccc2)CC1 | -10% | ? | 18µM* | -30 | -11%
COC(=O)C[C@H]1c2cc(F)ccc2S(=O)(=O)N1C(C)C | 6% | ? | ? | 16 | 5%
Cc1ccc(S(=O)(=O)N2C[C@H]3n4c(=O)ccc(=O)n4C[C@H](OC(=O)NCc4ccccc4F)[C@@]3(O)C2)cc1 | ? | ? | 21µM* | -108* | -27%
CCOc1ccccc1NC(=O)C(=O)Nc1ccc2nc3n(c(=O)c2c1)CCCCC3 | / | 23µM* | 18µM* | / | /
COc1ccc(-c2c3c(=O)n(C)c(=O)n(C)c3cn2-c2cc(OC)ccc2OC)cc1 | ? | ? | 23µM* | -9 | -17%
O=C(CC[C@H]1O[C@@H](n2cnc3c(NC(=O)c4ccccc4)ncnc32)[C@H](O)[C@@H]1O)NCCCN1CCCC1=O | 2% | 8% | 2% | 4 | -1%
COc1ccc(C(=O)O)cc1S(=O)(=O)NC(C)C12CC3CC(CC(C3)C1)C2 (configuration not stated) | -11% | 17% | 9% | 14 | 13%
COc1ccccc1N1CCN(C(=O)CN(C)S(=O)(=O)c2cc(C)ccc2OC)CC1 | 0% | -13% | -22% | -13 | 1%
CCOC(=O)C(NCCc1ccccc1F)(NC(=O)CC)C(F)(F)F (configuration not stated) | 1% | 2% | -10% | 13 | 3%
Cc1cc(C)c(NC(=O)c2cc(S(=O)(=O)N3CCN(c4ccccc4F)CC3)ccc2F)c(C)c1 | / | ? | 4.1µM* | / | /
CCn1c(=O)c2sccc2n2c(CCC(=O)Nc3ccc(OC)c(Cl)c3)nnc12 | / | -15% | -13% | / | /
C=CCNC(=O)/C(C#N)=C\c1cc(Cl)c(O)c(OCC)c1 | 8% | -1% | -2% | 10 | -8%
Cc1cc(NC(=O)CN(C)CCOc2ccccc2)ccc1Br | ? | 18µM* | 18µM* | -52* | ?
COCC1COS(=O)(=O)NC1(C)C (configuration not stated) | 8% | 0% | 3% | 2 | 6%

Source: PubChem BioAssay
